Inconclusive results are not listed. Calls of active or inactive are those of the source.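 The calls were made as follows: active = cell viability at or below a set limit in both duplicate runs, the limit being the all-compound median minus 4 SD (cut at about 23% in these data, passing the limit was not always enough); inconclusive = no clear call, values can overlap the other calls; inactive = the rest.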

The nature of the assay: growth suppression of beta-catenin knockout HCT116, pilot screen, human colon tumor cells (AID 823).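 Also: 0% = wells killed by 20 µM Hyamine and 100% = untreated DMSO cell wells.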 The following applies: CellTiter-Glo, 60 h, at 10 µM, active compounds read low.
Take `Cn1c2ccc(CC(=O)O)cc2c2cc(CC(=O)O)ccc21`: the viability is 96.8% (inactive).
In the case of `CS(=O)(=O)N1CCN(c2nc(-c3ccccc3)cs2)CC1`, the viability is 99.9% (inactive).
On to `CCOc1cc(CN2CCSCC2)ccc1O`, for which the viability was 97% (inactive).
With `Cc1cc(C)cc(OCC(O)CN2C(=O)NC(C)(C)C2=O)c1` (configuration not stated) the figure was 108% (inactive).
Regarding `O=C(NC1CCCCCCC1)c1ccc(CNc2c(N3CCOCC3)c(=O)c2=O)cc1`, the viability is 100% (inactive).
With `COC(=O)C1=C(O)CSC1=Nc1cccc(C(F)(F)F)c1` the figure was 101% (inactive); with `COc1cccc(C2c3c(oc4cc(C)c(C)cc4c3=O)C(=O)N2CCCN(C)C)c1` (configuration not stated), 93.6% (inactive); with `CCOC(=O)c1ccc(NC(=O)NCCN2CCCCC2)cc1`, 105% (inactive).
The same measure for `COc1ccc(-c2nnc3ccc(SCC(=O)N4CCCC4)nn23)cc1`: 101% (inactive).
The same measure for `CC(=O)c1cc(F)c(N2CCN(CCC#N)CC2)cc1C`: 105% (inactive); for `COc1ccc(-n2c(Cn3c(=O)sc4ccccc43)nnc2SCC(=O)N2CCOCC2)cc1`: 102% (inactive); for `CCOC(=O)c1c(NC(=O)c2cc(C3CC3)on2)sc2c1CCCC2`: 102% (inactive).
With `CCOc1ccccc1C(=O)Nc1nnc(C(C)C)s1`, the viability is 98.1% (inactive).
The same measure for `COc1ccccc1N1CCN(C(=O)CCCC2=NS(=O)(=O)c3ccccc3N2)CC1`: 97.3% (inactive); for `O=C(O)CC1C(=O)NCCN1Cc1ccc(F)c(F)c1` (configuration not stated): 99.4% (inactive).
The same measure for `CCc1ccccc1S(=O)(=O)Cc1ccc(C(=O)NC(C)C)o1`: 107% (inactive); for `Cc1cc(Nc2ccc(Br)c(C)c2)n2nc(C)nc2n1`: 80.9% (inactive).
